An excerpt weighted towards active compounds, which were near 6.9% of everything screened.
Giardia killer – Giardia lamblia killing; Giardia lamblia trophozoite viability; activity change, % at 7.66 µM, hits read low; hit rate 0.15% among 340,000; in the data active means activity change below about -80%; inconclusive means between about -30% and that limit;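 further: parasites exposed to compound for two days anaerobically before the ATP read; on the % scale 0 is the no-effect control and ±100 the full control effect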
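ATP-content bioluminescence gauges trophozoite survival. Cells (100/well) receive compound and incubate anaerobically for 48 hrs at 37 deg C; detection reagent follows for 15-30 min at room temperature.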
KB-V1 cytotox – kills drug-selected multidrug resistant KB-V1 cells | KB-V1 MDR cells viability, CellTiter-Glo, 72 h | Potency, µM (titrated, usually from 46.1 µM), actives largely listed as cytotoxic | hit rate 3.4% among 400,000 | AID 1347076; further: potency means the concentration at half of the fitted maximal effect; on the % scale 0 is the no-effect control and ±100 the full control effect; nearly all actives have a fitted effect of over 60% in size
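KB-V1, DMEM (no phenol red) + 10% FBS; cpd pin-transferred, titration series; 72 h, 37 degrees C; CellTiter-Glo, luminescence. Data normalized, curve-fit.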
SW480 rereplic – induces DNA re-replication in SW480 colon adenocarcinoma cells. SW480 DNA re-replication, Hoechst DNA content imaging, 48 h. Potency, µM (highest dose often 46.1 µM), for the others: top-dose re-replication activation, hits mostly activators. hit rate 1.8% among 340,000. AID 624297; further: potency means the concentration at half of the fitted maximal effect; % of control where 0% means no effect; nearly all actives have a fitted effect of over 55% in size
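250 cells/well; 23 nL cpd via pin tool; 48 hr, 37 C, 5% CO2; Hoechst 40 min; imager read of total nuclear intensity, ex 405/em 500-530 nm.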
MCF10A rerep – induces DNA re-replication in MCF 10a normal breast cells; MCF 10A DNA re-replication, Hoechst nuclear intensity, 48 h; Potency, µM (highest dose often 46.1 µM), for the others: at the highest dose activity, positive = re-replication, usual class: activators; hit rate 2.9% among 350,000; further: potency means the concentration at half of the fitted maximal effect; % of control where 0% means no effect; nearly all actives have a fitted effect of over 50% in size
ASM inhibitor – human S-ASM enzyme inhibition; P17405; placental ASM, HMU-PC fluorogenic substrate, 60 min; Potency, µM (doses to about 57.5 µM), without a hit: top-dose activity change, negative = inhibition, most hits filed as inhibitors; hit rate 0.006% among 340,000; further: potency means the concentration at half of the fitted maximal effect
Target sequence (P17405 47-631 limits assumed): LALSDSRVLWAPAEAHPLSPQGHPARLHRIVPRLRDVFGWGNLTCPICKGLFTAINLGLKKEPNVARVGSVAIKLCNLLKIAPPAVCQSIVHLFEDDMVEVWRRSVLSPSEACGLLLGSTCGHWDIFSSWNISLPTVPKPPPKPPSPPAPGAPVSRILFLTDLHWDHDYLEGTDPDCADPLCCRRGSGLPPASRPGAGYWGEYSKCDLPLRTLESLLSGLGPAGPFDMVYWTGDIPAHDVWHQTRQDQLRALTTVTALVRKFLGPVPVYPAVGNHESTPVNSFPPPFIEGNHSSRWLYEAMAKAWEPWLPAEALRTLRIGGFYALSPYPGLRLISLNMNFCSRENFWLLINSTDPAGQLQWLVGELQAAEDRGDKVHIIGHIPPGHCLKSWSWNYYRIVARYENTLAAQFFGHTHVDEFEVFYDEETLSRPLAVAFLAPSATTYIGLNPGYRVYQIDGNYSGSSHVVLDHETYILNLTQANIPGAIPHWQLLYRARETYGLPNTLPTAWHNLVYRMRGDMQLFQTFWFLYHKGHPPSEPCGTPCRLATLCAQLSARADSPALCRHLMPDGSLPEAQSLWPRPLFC
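Steps: dispense placental human ASM, pin compound, wait 10 min at room temperature, add HMU-PC0 substrate at 9 uM final, incubate 60 min at 37 °C, add stop solution raising pH to 10, read fluorescence.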
KB-3-1 tox – KB-3-1 parental cell cytotoxicity; KB-3-1 viability, CellTiter-Glo ATP luminescence, 72 h; AID 1347075; Potency, µM (titrated, usually from 46.1 µM), usual class: cytotoxic; hit rate 1.4% among 400,000; further: potency means the concentration at half of the fitted maximal effect; on the % scale 0 is the no-effect control and ±100 the full control effect; nearly all actives have a fitted effect of over 60% in size
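Using CellTiter-Glo luminescence, growth of non-resistant KB-3-1 adenocarcinoma cells is assessed 72 h after pin-tool compound addition at 37 °C. Normalized responses across the concentration series yield fitted curves.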
Active calls of the source: *; i = inactive; u = inconclusive; x = no result given; [ ] = dose if it differs, or a comment. Unless noted, the call rests on the fitted dose curve; in most records, active means well fitted curve in the direction sought with a large enough effect; inconclusive means small, poorly fitted or top-dose-only effect, or another doubt; inactive means no such curve, though single readings can be large; an effect the other way counts as inactive or inconclusive.

SMILES	Giardia killer	KB-V1 cytotox	SW480 rereplic	MCF10A rerep	ASM inhibitor	KB-3-1 tox
CN(C)c1ccc(C(CNC(=O)c2ccc(C(C)(C)C)cc2)N2CCCC2)cc1 (centres undefined)	x	i	x	x	x	u
CCc1ccc(S(=O)(=O)N2c3ccc(C)cc3C3CN(C)CCC32)cc1 (centres undefined)	-29.0	20.6µM*	2.7%	u	4.6%	i
O=C(Nc1cc(Cl)ccc1-n1cncn1)c1ccc([N+](=O)[O-])o1	u	u	20.6µM*	u	1.6%	13µM*
COc1ccc(-c2cc(C(=O)Nc3cccc(C(C)=O)c3)no2)cc1OC	x	u	x	x	x	i
COc1ccc(-c2ccc(-c3noc(-c4ccccc4OC)n3)c(OC)n2)cc1	5.2	i	u	u	196.5%	i
COc1ccc(C(=O)C[n+]2cccc3cc(OC)ccc32)cc1	4.2	i	-1.3%	-3.1%	68.4%	16.4µM*
CC(=O)O[C@H]1C[C@@]2(C)[C@H](C[C@@H](O)[C@H]3[C@@]4(C)CC[C@@H](O)[C@@H](C)[C@H]4CC[C@@]32C)C1=C(CCC=C(C)C)C(=O)O	x	x	0.3%	3.6%	x	x
CCCCCC(=O)N1C[C@H](n2cc(C3CC3)nn2)[C@@H](O)C[C@@H]1c1ccccc1	x	i	x	x	x	i
COc1cc(CNCc2ccccn2)ccc1OCC(=O)NC1CCCCC1	4.4	20.6µM*	-67.1%	-0.4%	3.8%	i
C#CCN(C[C@@H]1[C@@H](OC(=O)NCc2ccco2)[C@@H](OC(=O)NCc2ccco2)Cn2c(=O)ccc(=O)n21)S(=O)(=O)c1ccc(C)cc1	x	i	x	x	x	16.4µM*
CCOCCCn1c(SCC(=O)/C(C#N)=C(\C)N)nc2ccccc2c1=O	1.0	8.2µM*	-7.7%	-6.6%	3.5%	i
O=C1/C(=C/c2cccs2)SC(=S)N1CCC(=O)N1CCCCC1CCO (centres undefined)	2.6	i	7.4%	16.2%	-10.2%	i
COC(=O)c1c(NC(=O)C(C)(C)C)sc2c1C(C(=O)OC)CC2 (centres undefined)	6.3	20.6µM*	-3.3%[9.22 µM]	19.9%	-2.8%	u
CC(=O)Nc1ccc2nc3c(=O)[nH]c(=O)[nH]c3nc2c1	-2.8	x	x	x	x	x
COC(=O)c1ccc(NC(=O)CSC2=Nc3ccccc3C3CC=NN23)cc1 (centres undefined)	7.0	16.4µM*	-4.9%	-0.8%	-8.4%	i
O=C(NCc1ccc(-c2nc3ccccc3s2)cc1)c1ccco1	4.5	23.1µM*	-66.2%	4.7%	-1.8%	i
N#Cc1c(NC(=O)c2cc(C3CC3)on2)sc2c1CCC2	5.0	i	20.6µM*	3.26µM*	-9.9%	13µM*
COc1ccc(Nc2oc(COc3ccc(Cl)cc3)nc2C#N)cc1	-7.8	i	1.6%	u	-13.0%	i
Cc1cccc(/C=C2/S/C(=N/N=C3\CC4CCC3(C)C4(C)C)NC2=O)c1 (centres undefined)	1.0	20.6µM*	12.7%	u	-23.1%	u
CC1(C)C(C=C(Cl)Cl)C1C(=O)N(Cc1ccccc1Cl)C1CCS(=O)(=O)C1 (centres undefined)	6.5	14.6µM*	0.5%	9.1%	-3.4%	i
O=C(c1ccc(Cl)cc1)C1CCN(C(=O)NC2CCCCC2)CC1	-11.2	2.31µM*	-0.7%	23.8%	0.7%	i
Cc1ccc(N(CC(=O)NC2CCCCC2)C(=O)CNC(=O)c2ccco2)c(C)c1	5.1	i	-6.2%	22.7%	-0.1%	i
Cc1cc(F)ccc1NC(=O)Cn1cc(S(=O)(=O)NC(C)C)c(S(=O)(=O)NC(C)C)c1	x	i	x	x	x	i
CCn1c(=O)cc(OCC(=O)Nc2ccc(C)cn2)c2ccccc21	-10.6	u	11.5%	20.6µM*	-1.2%	i
O=S(=O)(c1cccc(C(F)(F)F)c1)N1CCN(c2nc(-c3cccs3)nc3cc(Cl)ccc23)CC1	2.5	x	x	x	x	x
SMILES	Giardia killer	KB-V1 cytotox	SW480 rereplic	MCF10A rerep	ASM inhibitor	KB-3-1 tox
CCN(CC)S(=O)(=O)c1ccc(N2CCN(C)CC2)c(NC(=O)Nc2ccc(C)cc2)c1	13.2	i	1.8%	11.6µM*	-2.2%	i
O=C(N/N=C/c1cc(Br)c(Br)o1)c1ccc2c(c1)OCCO2	-1.8	u	-0.5%	13µM*	-0.2%	i
COc1ccc(CN2CCC(C(=O)Nc3ccc(Oc4cccnc4)cc3)CC2)c(C)c1C	-19.3	i	-6.0%	20.9%	2.8%	i
CCOC(=O)c1c(-c2ccc(-c3ccccc3)cc2)csc1NC(=O)C1C2CCC(O2)C1C(=O)O (centres undefined)	-23.1	i	-0.9%	9.2µM*	-9.7%	i
CC(=O)Nc1cccc(C(=O)OC(C)C(=O)NC(=O)NC2CCCCC2)c1 (centres undefined)	-21.2	u	-5.5%	-2.4%	-2.4%	i
O=C(NC1CCCCCC1)c1cccnc1Sc1ccccc1	-13.2	23.1µM*	-1.5%	u	-0.4%	i
Cc1ccc(NC(=O)Nc2nnc(N3CCCC3)s2)cc1C	x	i	x	x	x	i
CCn1c(=O)cc(SCC(=O)Nc2ccc3c(c2)OCCO3)c2ccccc21	5.4	16.4µM*	-3.4%	22.7%	-19.7%	i
CCN(CC)C(=O)c1oc2ccc(S(=O)(=O)N3CC(C)CC(C)C3)cc2c1C (centres undefined)	10.9	u	-21.4%	u	-15.5%	i
CC(=O)N1CCc2c(sc(NC(=O)C3CC3)c2-c2nc3ccccc3s2)C1	6.9	i	u	23.1µM*	242.9%	u
CN(c1ccc(F)cc1)S(=O)(=O)c1ccc(Cl)c(C(=O)NCC2CCCO2)c1 (centres undefined)	-11.2	u	-3.2%	1.6%	7.3%	i
COc1ccc(-c2sc3cc(OC)c(OC)cc3c2C#CC(C)(C)O)cc1	-21.0	i	-1.4%	u	-22.3%	i
Cn1c(=O)c2c(-c3ccccc3)n(-c3ccccc3O)cc2n(C)c1=O	26.3	i	-2.8%	0.8%	-2.0%	i
Cc1cc(C)c2c3c(sc2n1)C(c1cccc(F)c1)C(C#N)=C(N)O3 (centres undefined)	11.1	u	18.4µM*	8.2µM*	22.2%	i
CCS(=O)(=O)N1Cc2ccccc2CC1C(=O)Nc1nnc(SCc2ccc(F)cc2)s1 (centres undefined)	4.2	4.11µM*	u	u	-1.8%	i
CCCc1cc(=O)oc2c(C)c(OS(C)(=O)=O)ccc12	-1.6	u	-6.2%[9.22 µM]	3.6%	74.4%	i
COc1cnc(-c2ccccn2)nc1Sc1ccc(C)cc1	-20.7	i	u	18.4%	-2.1%	i
COc1cccc(NC(=O)Cn2cc(C(=O)c3ccco3)c3ccccc32)c1	x	i	x	x	x	i
O=S(=O)(c1ccccc1)c1ccc(N2CCCCCC2)cc1	-1.0	u	-2.7%	6.4%	0.0%	i

Assay outcomes from PubChem BioAssay.
